# This is a sample that favours compounds with a hit; in the whole collection about 15% have one here.
# ALOX12 inh – blocks human arachidonate 12S-lipoxygenase. P18054. purified 12hLO, xylenol orange hydroperoxide absorbance. Potency, µM (top dose mostly 108 µM), inactives show at the highest dose activity change, negative = inhibition, hits mostly inhibitors. actives 1.1% (n = 580,000)
#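 Hydroperoxide product was detected by ferrous iron/xylenol orange as the 573 to 405 nm absorbance ratio. Arachidonic acid at 40 uM (final) was turned over for 30 min at room temperature by 150 nM human 12hLO, pH 7.0 Hepes buffer, after 15 min compound preincubation.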
# DT40 TDP1 CPT – growth inhibition of DT40 Tdp1-/-;hTDP1 cells with camptothecin (screen for TDP1 inhibitors) | chicken DT40 Tdp1-/-;hTDP1 cells + 20 nM CPT, ATP luminescence, 48 h | Potency, µM (series often up to 46.2 µM), for inactives: top-dose activity change, negative = growth inhibition, hits mostly inhibitors | actives 12% (n = 420,000) | AID 686979; note: nearly all actives have a fitted effect of over 55% in size
#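 Cell growth measured by CellTiter-Glo luminescence after a minimum 48 h, 37 C compound exposure with 20 nM CPT in Tdp1-knockout DT40 cells stably expressing hTDP1, seeded 400/well; qHTS titration format.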
# ELG1 repair inh – inhibitors of ELG1-dependent DNA repair in HEK293T cells; AID 504467; actives 2.3% (n = 330,000); Potency, µM (series often up to 46.1 µM), for inactives: at the highest dose activity change, negative = inhibition, most hits filed as inhibitors; HEK293T ELG1-luciferase reporter, luminescence, 16 h; DNA damage induced by 5-fluorouridine; note: nearly all actives have a fitted effect of over 55% in size
#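 Reporter activity after DNA damage by 5-fluorouridine is monitored. Compound-treated cells incubate 16 hr at 37 °C, then ONE-Glo is added for 30 min before luminescence reading.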
# DT40 TDP1 no CPT – qHTS for Inhibitors of human tyrosyl-DNA phosphodiesterase 1 (TDP1): qHTS in cells in absence of CPT; DT40 Tdp1-/- hTDP1 cells, no CPT, ATP luminescence, 48 h; Potency, µM (highest dose often 46.2 µM), inactives show top-dose activity change, negative = growth inhibition, most hits filed as inhibitors; actives 15% (n = 420,000); AID 686978, 2013; note: nearly all actives have a fitted effect of over 55% in size
#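 A cellular qHTS used chicken DT40 cells lacking endogenous Tdp1 but carrying stably transfected human TDP1. Compounds were applied without camptothecin, and cell growth kinetics were judged by ATP-dependent luminescence after ≥48 hr.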
# RORg inh – blocks mouse ROR gamma transcriptional activity | P51450 | Drosophila S2 Gal4-RORgamma UAS-luciferase reporter, 20 h | Potency, µM (highest dose often 53.6 µM), for inactives: at the top dose activity change, negative = inhibition, actives largely listed as inhibitors | actives 5.4% (n = 310,000); note: nearly all actives have a fitted effect of over 60% in size
# Target sequence (P51450 whole entry, looked up, the tested form may be a part): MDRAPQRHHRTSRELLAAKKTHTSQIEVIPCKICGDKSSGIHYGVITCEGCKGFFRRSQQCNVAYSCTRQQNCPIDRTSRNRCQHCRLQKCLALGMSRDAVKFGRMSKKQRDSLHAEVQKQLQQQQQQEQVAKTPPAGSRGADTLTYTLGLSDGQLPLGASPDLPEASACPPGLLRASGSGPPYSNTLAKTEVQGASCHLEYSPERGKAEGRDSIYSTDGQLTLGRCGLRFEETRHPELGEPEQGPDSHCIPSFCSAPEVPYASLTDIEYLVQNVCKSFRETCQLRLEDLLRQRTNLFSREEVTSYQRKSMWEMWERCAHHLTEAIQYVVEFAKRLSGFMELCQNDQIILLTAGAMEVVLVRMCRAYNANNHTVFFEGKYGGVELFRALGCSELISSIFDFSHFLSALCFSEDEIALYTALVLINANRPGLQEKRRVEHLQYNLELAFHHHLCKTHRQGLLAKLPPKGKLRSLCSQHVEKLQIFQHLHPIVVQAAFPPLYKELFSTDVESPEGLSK
#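 A Gal4/UAS one-hybrid system in insect cells: metallothionein-promoter Gal4–ROR gamma fusion plus Photinus luciferase reporter. Copper sulfate 700 uM final, 20 hr ambient incubation, luminescent detection after 10 min with reagent.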
# Gal4-VP16 FLuc – counter-screen for ROR gamma inhibitors: Gal4-VP16 reporter; Potency, µM (titrated, usually from 53.6 µM), for the others: top-dose activity, negative = inhibition, most hits filed as inhibitors; AID 2546; actives 3.5% (n = 310,000); Drosophila S2 Gal4-VP16 UAS-luciferase, luminescence, 20 h;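 note: Gal4-VP16 expression switched on by copper sulfate through the metallothionein promoter; nearly all actives have a fitted effect of over 50% in size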
# Starred values were filed as active, the others as inactive; ? = inconclusive; / = not tested or not shown; [ ] = remark or other dose. Calls come from the whole dose curve; as a rule, active = well fitted curve in the direction sought with a large enough effect; inconclusive = small, poorly fitted or top-dose-only effect, or another doubt; inactive = no such curve, though single readings can be large; an effect the other way counts as inactive or inconclusive. % is set by controls: 0 for no effect and ±100 for the full control effect; potency is the fitted concentration of half-maximal effect.
SMILES,ALOX12 inh,DT40 TDP1 CPT,ELG1 repair inh,DT40 TDP1 no CPT,RORg inh,Gal4-VP16 FLuc
O=C(NC(=S)N1CCN(c2ccccn2)CC1)c1ccco1,0%,1%,1%,-10%,0.18µM*,3.2µM*
CC(C)CN1CCN(C2CCOC3(CCN(C(=O)c4ccnn4C)CC3)C2)CC1 (configuration not stated),15%,/,/,/,/,/
Cc1ccc(S(=O)(=O)/N=C2/C=C(Sc3ncn[nH]3)C(=O)c3ccccc32)cc1,/,0.33µM*,16µM*,0.37µM*,3.5µM*,3.5µM*
COc1cc(OC)c(NC(=O)Cn2nc3n(c2=O)CCCC3)cc1Cl,12%,/,/,/,/,/
COc1ccccc1CN1C(=O)CN(C2CCCCCC2)C(=O)C1c1ccc(C)cc1 (configuration not stated),-28%,16µM*,/,21µM*,/,/
COCC(=O)N1CCC2(CC1)CN(c1ccc(-c3ccccc3)cc1)C2,5%[57.4 µM],8.2µM*,/,5.8µM*,?,4%
ClCCCNC1C2CC3CC(C2)CC1C3 (configuration not stated),-18%,/,/,/,/,/
CN1CCCCCCN(C(=O)c2cccn2C)[C@H]2CCC[C@H]2C1=O,11%,/,/,/,/,/
CC1(C)N=C(N)N=C(N)N1c1cccc(CC(=O)Nc2ccccc2)c1,8%,9.2µM*,/,2.6µM*,/,/
COc1cccc(CN(C)C(=O)C2CCCN(C(=O)c3ccc(Cl)cc3)C2)c1 (configuration not stated),14%,21µM*,/,?,/,/
Oc1ccc(F)cc1-c1cc(-c2ccc3c(c2)OCCO3)n[nH]1,13%,-25%,?,?,?,?
Cc1c(C(=O)NC(c2ccccc2)c2nccn2C)oc2ccc(F)cc12 (configuration not stated),9%,/,/,/,/,/
N#CC1=C(N)C2=CCCC[C@H]2[C@H](c2ccc(Br)cc2)C1(C#N)C#N,/,?,17%,?,?,5µM*
COc1ccc(-c2nc(CN3CCC(C(=O)NCc4ccc(F)cc4)CC3)c(C)o2)cc1OC,-21%,6%,/,2%,/,/
CC1CN(CC(O)COC2CCC(C(C)(C)C)CC2)CC(C)O1 (configuration not stated),-11%,?,-5%,-25%,-28%,-2%
C=CCC[C@@H](Cc1ccc(F)cc1)C(=O)OC[C@@H](Cc1c[nH]c2ccccc12)NC(=O)[C@H](CC=C)CC(=O)N[C@H](CO)Cc1ccccc1,-36%,?,12%,?,/,/
CC(=O)N1CCCc2cc(S(=O)(=O)N3CCCC(C(=O)Nc4ccc(F)cc4F)C3)ccc21 (configuration not stated),-13%,?,/,21µM*,/,/
[O-]/C(=C(\C(=S)Nc1cccc2ccccc12)[n+]1ccccc1)c1ccc2c(c1)OCCO2,?,?,7%,-16%,13µM*,?
CNC(=S)N/N=C/C1=CCC2CC1C2(C)C (configuration not stated),?,7.3µM*,4%,?,1.3µM*,2.5µM*
CCNC(=O)C1(C)CCN(Cc2ccccc2-c2ccccc2)C1 (configuration not stated),-7%,?,/,?,/,/
COC(=O)c1ccc(NCc2c(O)ccc(O)c2Br)cc1Cl,0.89µM*,2.6µM*,/,4.6µM*,/,/
CNC(=O)c1ccc(CN(C(=O)c2ccsc2)C2CC2)cc1,47%,/,/,/,/,/
COc1ccccc1-c1nnc(SCC(=O)NC2CCCCC2)o1,428%,?,17%,?,12%,3%
COc1ccc(-c2noc(CC(=O)Nc3cc(OC)ccc3OC)n2)cc1,-2%,23µM*,/,16µM*,/,/
CCOc1ccccc1CNC(=O)c1ccc(NC(=O)N2CC(C)Sc3ccccc32)cc1 (configuration not stated),0%,13µM*,/,7.3µM*,/,/
FC(F)(F)c1ccc(Cl)c(NC(=S)NC2CC2)c1,-23%,11%,?,-3%,16µM*,18µM*

# Source: PubChem BioAssay
